Laboratory results as given in PubChem BioAssay (NCATS).

Molecular target: Catechol O-methyltransferase (Homo sapiens) (UniProt P21964)
Assay: Confirmatory Screen for Target Class Profiling of Small Molecule Inhibitors of Methyltransferases (AID 1745852); for activity change, negative = inhibition: % is set by controls: 0 for no effect and ±100 for the full control effect
Details: MTase-Glo luminescence, SAH detection, recombinant enzyme; measured here: COMT max response; stronger effect = lower value

Chain of Catechol O-methyltransferase (Homo sapiens) (P21964 whole entry, looked up): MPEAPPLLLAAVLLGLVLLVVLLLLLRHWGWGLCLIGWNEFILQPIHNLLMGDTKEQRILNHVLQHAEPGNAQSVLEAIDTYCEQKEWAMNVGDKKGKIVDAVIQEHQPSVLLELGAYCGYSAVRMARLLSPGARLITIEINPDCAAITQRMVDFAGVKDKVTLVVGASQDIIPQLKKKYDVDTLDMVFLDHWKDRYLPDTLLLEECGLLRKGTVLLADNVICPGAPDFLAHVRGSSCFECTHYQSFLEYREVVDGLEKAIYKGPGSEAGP

| SMILES | activity |
| --- | --- |
| Cc1cnc(Nc2ccc(CN3CCOCC3)cc2)nc1Nc1cccc(S(=O)(=O)NC(C)(C)C)c1 | -0.0774% |
| CCOC(=O)[C@@H](N)Cc1ccc(-c2cc(O[C@H](c3ccc(Cl)cc3-n3ccc(C)n3)C(F)(F)F)nc(N)n2)cc1 | -0.461% |
| Cc1cnc(Nc2ccc(N3CCN(C)CC3)cc2)nc1Nc1cccc(S(=O)(=O)NC(C)(C)C)c1 | 8.73% |
| N#Cc1c(C2CCNCC2)cc(-c2c(O)cccc2OCC2CC2)nc1N | -9.7% |
| c1ccc2c(Oc3nc(Nc4ccc(N5CCOCC5)cc4)c4ncn(C5CCCCC5)c4n3)cccc2c1 | 0.484% |
| CN1CCc2c(c3ccccc3n2Cc2ccc(C(=O)NO)cc2)C1 | 0% |

Molecular target: Guanidinoacetate N-methyltransferase (Homo sapiens) (UniProt Q14353)
Assay: as above
Details: MTase-Glo luminescence, SAH detection, recombinant enzyme; activity change, negative = inhibition: at 57.3 µM (top of the series); series mostly up to 57.3 µM

| SMILES | activity change, negative = inhibition |
| --- | --- |
| Cc1cnc(Nc2ccc(CN3CCOCC3)cc2)nc1Nc1cccc(S(=O)(=O)NC(C)(C)C)c1 | 0.454% |
| CCOC(=O)[C@@H](N)Cc1ccc(-c2cc(O[C@H](c3ccc(Cl)cc3-n3ccc(C)n3)C(F)(F)F)nc(N)n2)cc1 | 0% |
| Cc1cnc(Nc2ccc(N3CCN(C)CC3)cc2)nc1Nc1cccc(S(=O)(=O)NC(C)(C)C)c1 | -1.34% |
| N#Cc1c(C2CCNCC2)cc(-c2c(O)cccc2OCC2CC2)nc1N | 0.393% |
| c1ccc2c(Oc3nc(Nc4ccc(N5CCOCC5)cc4)c4ncn(C5CCCCC5)c4n3)cccc2c1 | -1.84% |
| CN1CCc2c(c3ccccc3n2Cc2ccc(C(=O)NO)cc2)C1 | -3.04% |
